Results as given in PubChem BioAssay AID371 (SRMLSC, 2006).
In all, about 3,300 compounds went through this assay and about 280 (8.5%) were called active. For the sample, actives were picked, then their nearest neighbours and some compounds at random. A number with no mark means an inactive call.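 The calls were made as follows: active = mean growth inhibition over the two runs of 50% or more; inactive = mean growth inhibition under 50%.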

Assay: A549 NSCLC cell proliferation inhibitors – ATP luminescence, human non-small cell lung line, primary screen (AID 371);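 also: compound exposure lasted 72 h before the ATP read; 0% = untreated cell signal and 100% = no luminescence left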
Settings: at 10 µM, hits give high values

Row | SMILES | growth inhibition
1 | Cc1coc2c(O)cc3c(c12)OC1(N2CCCCC2)C(=O)NCCCC31 (stereo not drawn) | 91.4% (active)
2 | CCn1cc(/C=N/O)c(C)n1 | -8.38%
3 | CCCCNC(=O)N1CCOCCOCCN(C(=O)NCCCC)CCOCCOCC1 | 2.12%
4 | CCCCCCCCCCCCCCCC(O)C(N)CO (stereo not drawn) | 94.3% (active)
5 | CNS(=O)(=O)c1cccc2nsnc12 | -11.4%
6 | CC(=O)N(Cc1ccccc1)c1ccc(C(=O)O)cc1 | -0.07%
7 | Cc1ccc(/C(O)=C2/C(=O)C(=O)N(Cc3ccco3)C2c2cccs2)cc1 (stereo not drawn) | -0.53%
8 | N#CC1=C(N)NC(SCc2ccc(Cl)cc2)=C(C#N)C12CCCCC2 | 91% (active)
9 | CCSc1nnc(NC(=O)NC(CC)(C(F)(F)F)C(F)(F)F)s1 | 82.1% (active)
10 | Cc1cccn2c(=O)c3cc(C(N)=S)c(=N)n(CCCOC(C)C)c3nc12 | 51.3% (active)
11 | COc1ccccc1C(CC(=O)Nc1nccs1)c1ccco1 (stereo not drawn) | 11.7%
12 | CCSc1nnc(NC(=O)C(CC)(C(F)(F)F)C(F)(F)F)s1 | 66% (active)
13 | Cc1ccc(-c2nn(CCC(=O)NCC3CCCO3)c(=O)c3ccccc23)cc1 (stereo not drawn) | 17.4%
14 | CCOc1ccc(C2C(C#N)=C(N)Oc3cc(C)n(CCN4CCOCC4)c(=O)c32)cc1OCC (stereo not drawn) | 1.16%
15 | CCOc1ccc(S(=O)(=O)N(C)C)cc1-c1nc2c(C(C)(C)C)nn(C)c2c(=O)[nH]1 | -2.28%
16 | Cc1ccc(NC(=O)CSC2=C(C#N)C(c3ccco3)C3=C(CCCC3=O)N2)cc1 (stereo not drawn) | 31.5%
17 | CCCCCSc1nc(C)c(CC(=O)O)c(=O)[nH]1 | -2.49%
18 | CC(C)COc1ccc(C(=O)NC(CC(C)C)C(=O)O)cc1 (stereo not drawn) | -8.3%
19 | CCCSc1nnc(NC(=O)Nc2ccc(F)cc2)s1 | 70.3% (active)
20 | CCOC(=O)CC1=C(C(=O)OCC)C(c2ccc(OC)c(OC)c2)C(C#N)=C(N)O1 (stereo not drawn) | -2.02%
21 | Cc1nnc2n(-c3ccccc3)c(=O)c3c4c(sc3n12)COC(C)(C)C4 | -0.59%

Row | SMILES | growth inhibition
22 | C=CCn1c(SCC#N)nc2c(c1=O)C(C)(C)Cc1ccccc1-2 | 28.8%
23 | CC(O)(C#CCN1CCOCC1)c1ccccc1 (stereo not drawn) | 2.79%
24 | CCCOc1ccc(C(C)=O)cc1CSCCC#N | 8.19%
25 | COc1ccc(-c2onc(C)c2-c2ccccc2)c(O)c1 | 52.1% (active)
26 | CCOc1ccc(Cc2nc(N)nc(N)n2)cc1 | 2.96%
27 | Cc1nnc(N2CCCCC2)c2ccccc12 | 8.14%
28 | CC(C)Cc1nc(N2CCN(C(=O)C(C)C)CC2)c(C#N)c2c1CCC2 | 42.3%
29 | CC[C@H]1CN2CCc3cc(OC)c(OC)cc3[C@@H]2C[C@@H]1C[C@H]1NCCc2cc(OC)c(OC)cc21 | 78.5% (active)
30 | COCCOC(=O)C1=C(C)NC(SCC(=O)NC(C)(C)C)=C(C#N)C1c1ccco1 (stereo not drawn) | 32.6%
31 | COc1ccc(N2CC(=O)N(c3ccc(OC)c(OC)c3)CC2=O)cc1OC | -2.72%
32 | Cc1cc(N2C(=O)C(=O)/C(=C(/O)c3ccc(F)cc3)C2c2ccc(F)cc2)no1 (stereo not drawn) | 9.16%
33 | N#Cc1c(N2CCCCC2)nc(N2CCCCC2)c2c1CCN(Cc1ccccc1)C2 | 19.3%
34 | Cc1oc2cc(O)cc(C)c2c(=O)c1-c1cnn(-c2ccccc2)c1 | 59% (active)
35 | COc1ccc(Nc2cc(C)nc3ccccc23)cc1 | 31.3%
36 | COCc1cc(=O)[nH]c(Nc2nc3ccc(C)cc3o2)n1 | 70.6% (active)
37 | O=C1C2ON(c3ccccc3)C(c3cccnc3)C2C(=O)N1c1ccccc1 (stereo not drawn) | -1.13%
38 | Cc1ccc(-c2nnc(-c3ccccc3)o2)cc1Br | 10.3%
39 | COc1ccc(/C(O)=C2/C(=O)C(=O)N(CCCN(C)C)C2c2ccco2)cc1Cl (stereo not drawn) | 3.4%
40 | O=C(NCCN1CCOCC1)c1cc2n(n1)C(C(F)(F)F)CC(c1ccc(F)cc1)N2 (stereo not drawn) | 2.7%
41 | COCCOC(=O)C1=C(C)NC(C)=C(C(=O)OC(C)C)C1c1cccc([N+](=O)[O-])c1 (stereo not drawn) | 34.4%
42 | CC(=O)O[C@]1(C(C)=O)CC[C@H]2[C@@H]3C[C@H](C)C4=CC(=O)CC[C@]4(C)[C@H]3CC[C@@]21C | 50%

Row | SMILES | growth inhibition
43 | Cc1cccc(OCC(=O)NCC(=O)n2nc(C)cc2C)c1 | 1.47%
44 | CSc1nc(N)c(C#N)c(-c2ccccc2Cl)c1C#N | 60.5% (active)
45 | CCOC(=O)c1ccc(N2C(=O)CC(Sc3nnc(C)s3)C2=O)cc1 (stereo not drawn) | -4.68%
46 | CCOC(=O)Cc1nnc(Nc2cccc(O)c2)c2ccccc12 | -1.35%
47 | CCSC1=C(C#N)C(c2cccs2)C(C(=O)OC)=C(C)N1 (stereo not drawn) | 30.4%
48 | Cc1cc(OCCN2CCOCC2)nc2ccccc12 | 10.6%
49 | C=C(C)CN(CC)CCC(=O)Nc1ccc(OC)cc1OC | 4.6%
50 | Cn1c(OCc2ccco2)nc2c1c(=O)n(Cc1ccc(Cl)c(Cl)c1)c(=O)n2C | 59% (active)
51 | CC1(C)CC(=O)C=C(N=CC2=C(O)CC(C)(C)CC2=O)C1 | 1.19%
52 | Cc1cccc(OCc2nc(C)cc(=O)[nH]2)c1 | 1.95%
53 | CCCCC(=O)Nc1c(O)c2ccccc2[nH]c1=O | 3.38%
54 | CCCCC(=O)C1CCN(Cc2ccccc2)CC1 | -7.27%
55 | Cc1ccccc1COc1ccc(/C(O)=C2/C(=O)C(=O)N(CCCn3ccnc3)C2c2ccco2)cc1 (stereo not drawn) | 1.79%
56 | CCOC(=O)C1=C(c2ccccc2)NC(SCC(=O)Nc2ccccc2C)=C(C#N)C1c1ccco1 (stereo not drawn) | 38.8%
57 | Cc1ccc(S(=O)(=O)N2CCN(c3nc(C(C)C)c4c(c3C#N)CC(C)(C)OC4)CC2)cc1 | 29.3%
58 | Cc1ccc(S(=O)(=O)N(CC(O)CN(C)C)c2ccccc2)cc1 (stereo not drawn) | 5.21%
59 | CCOc1cccc(-c2nnc3sc(-c4cccs4)nn23)c1 | 2.48%
60 | CCOC(=O)C1CCN(c2nc3ccccc3nc2C(C#N)C(=O)OCCOC)CC1 (stereo not drawn) | 13.4%
61 | O=C1CCCN1c1ccc(S(=O)(=O)NCc2ccco2)cc1 | 0.41%
62 | CC(=O)N1CCN(c2nc(CC(C)C)c3c(c2C#N)CCC3)CC1 | 22.1%
63 | CCOC(=O)N1CCN(C2OC(=O)c3ccccc32)CC1 (stereo not drawn) | -1.65%

Row | SMILES | growth inhibition
64 | OC(CCN1CCCC1)(c1ccccc1)C1CCCCC1 (stereo not drawn) | 7.22%
65 | Cn1c(=O)c2c(nc(NCc3ccc4c(c3)OCO4)n2Cc2ccccc2F)n(C)c1=O | 43.4%
66 | COc1ccccc1C(=O)N1CCN(Cc2ccc3c(c2)OCO3)CC1 | 8.7%
67 | CCN1CC2=C(OC(N)=C(C#N)C2c2ccccc2)/C(=C\c2ccccc2)C1 (stereo not drawn) | 46.8%
68 | CCOC(=O)C1CCN(c2nc3ccccc3nc2C(C#N)C(=O)NCCc2ccccc2)CC1 (stereo not drawn) | 30.8%
69 | Cc1cc(SCCC(=O)O)nc2ccccc12 | -1.53%
70 | O=C(NCC(F)(F)F)Nc1nnc(C(F)(F)F)s1 | 17.9%
71 | N#Cc1c(-c2ccccc2Cl)cc(C2CC2)nc1N | 11.8%
72 | CCOC(=O)c1c(CNCCN(CC)CC)n(C)c2cc(Br)c(OC)cc12 | 33.7%
73 | CCSC(SCC)[C@H](O)[C@@H](O)[C@H](O)[C@H](O)CO | -2.15%
74 | CCCNCC(O)COc1ccccc1C(=O)CCc1ccccc1 (stereo not drawn) | 54.2% (active)
75 | O=C(OCCN1CCOCC1)c1ccc2c(c1)OCCO2 | -1.1%
76 | CC[C@H](C)C(=O)O[C@H]1C[C@@H](C)C=C2C=C[C@H](C)[C@H](CC[C@@H]3C[C@@H](O)CC(=O)O3)[C@H]21 | 64.9% (active)
77 | CSc1nc(NC(C)=O)nc(C)c1Cl | 3.88%
78 | CCCCCC(=O)O[C@]1(C(C)=O)CC[C@H]2[C@@H]3CCC4=CC(=O)CC[C@]4(C)[C@H]3CC[C@@]21C | 73.5% (active)
79 | CNCCCC1c2ccccc2C=Cc2ccccc21 | 60% (active)
80 | Brc1cccc(-c2cnc3n2CCCCC3)c1 | 24.1%
81 | COc1ccc(C2C(C#N)=C(N)SC(N)=C2C#N)cc1OC | 2.23%
82 | CCCOc1cc(CN2CCCCC2)cc(C(C)=O)c1 | 5.4%
83 | Cc1ccc2[nH]c3c(N4CCN(Cc5ccccc5)CC4)ncnc3c2c1 | 80.6% (active)
